# About 1,300 (0.36%) of roughly 360,000 compounds were called active. The entries come from a sample that favours actives as a whole. Values without a mark were called inactive. Cut-off read from the data, not from the text of the source: active = inhibition above about 19%; inactive = the rest.
# System: T-cell receptor (TCR)
# Test: inhibitors of human TCR-CD3 interaction, primary screen, biochemical, fluorescence, TAMRA-labeled TCR probe (AID 651800);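 note: recombinant mutant TCR 2C K166C tagged with TAMRA read by polarization; 0% = receptor in buffer alone and 100% = receptor with positive control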
# Conditions: at 9.4 µM, stronger effect = higher value
row,SMILES,inhibition
1,CN1CCCCC(NC(=O)C(C)(C)C)C1=O (centres undefined),-0.73%
2,CC1CCCN(c2cccc3c2S(=O)(=O)N(Cc2ccc(F)cc2)[C@@H](C)[C@H](c2ccccc2)O3)C1 (some centres undefined),-3.78%
3,C=CC[C@]12C[C@@]3(O[C@H](c4ccc(C(F)(F)F)cc4)N=C3C[C@H](c3ccc(OC)cc3)[C@H]1C)N(C1CCN(Cc3ccccc3)CC1)C2=O,3.26%
4,COC(=O)[C@]1(Cc2ccccc2)NC=C(C(=O)c2ccccc2)[C@@H]1c1cccc(OC)c1,-0.52%
5,N#Cc1cccc(C(=O)NCC2CCN(C(=O)C(=O)c3cc4ccccc4o3)CC2)c1,0.99%
6,COc1ccc(NS(=O)(=O)c2cc(NC(=O)C3CCCCC3)ccc2N2CCOCC2)cc1,0.76%
7,CC(=O)NCc1ccc(S(=O)(=O)NC2CCN(Cc3ccccc3)CC2)cc1,0.98%
8,CC(C)[C@H]1COCCS(=O)(=O)N1Cc1ccccc1-c1cccc2c1sc1ccccc12,-8.35%
9,COCCNC(=O)Nc1ccc2nc(-c3ccco3)c(-c3ccco3)nc2c1,48% (active)
10,CSc1ccc(/C=N/NC(=O)c2cccc(Cl)c2)cc1,-1.56%
11,CCOc1ccccc1C(=O)N1CCC[C@@H]1C(=O)N1CCC[C@H]1C(=O)NCc1ccccc1,-2.28%
12,Cc1cccc(C(=O)Nc2ccc(C(=O)/C=C/c3cccs3)cc2)c1,19.4% (active)
13,CCCCCCCCN1C(=O)[C@@H](CC(=O)N2CCN(C(=O)OCC)CC2)C[C@@]2(C(=O)OC)C1=C[C@H](C1CCCC1)O[C@@H]2C,6.64%
14,COC(=O)C1=C(C)N(Cc2ccc(F)cc2)C(=S)NC1c1cccc(Cl)c1 (centres undefined),3%
15,CN(C)CCNC(=O)C(C(=O)c1ccccc1)n1ccccc1=O (centres undefined),27.9% (active)
16,CC(=O)N1C[C@@H](CO)[C@@H](N(C)C(=O)C(C)(C)C)C[C@H]1c1ccccc1Br,-0.47%
17,Cc1cccc(NS(=O)(=O)c2cccc(C(=O)NNC(=O)c3ccccc3O)c2)c1,16.2%
18,CC(Sc1nnc2c(n1)C1CCC2(C)C1(C)C)C(=O)Nc1ccccc1 (centres undefined),1.84%
19,CC(=N\NC(=O)c1cc(Br)ccc1O)/C(=N/O)C(=O)Nc1ccccc1,35.2% (active)
20,O=C(/C=C/c1cn(-c2ccccc2)nc1-c1ccc2c(c1)OCCO2)NCCCN1CCOCC1,-3.23%
21,CN1c2ccc(C=O)c3c(C=O)ccc(c23)N(C)C1(C)C,35% (active)
22,CCc1ccc(C2=CC(=O)CC(C)(C)C2=O)cc1,-0.75%
23,COc1cc(OC)cc(-c2c(-c3ccc(F)cc3)c3cc(-c4ccc5cc[nH]c5c4)ccc3n2C)c1,-1.04%
24,CC1(C)CC(=O)C=C(NCCN2CCNCC2)C1,5.49%

# Reference: PubChem BioAssay AID651800 (The Scripps Research Institute Molecular Screening Center, 2012)
